Screens deposited in PubChem BioAssay by National Center for Advancing Translational Sciences (NCATS).
Shiga inhibitor – inhibitors of Shiga toxin in Vero cells; Vero cells, Shiga toxin protein synthesis inhibition reporter; inhibition, % at 38.7 µM; 290,000 tested, 9.2% active; AID 2315; in the data active = inhibition mostly above about 28%, no sharp cut-off; inactive = mostly below about 43%; also: 0% is about no effect
Cycloheximide cs – affects cycloheximide protein synthesis inhibition readout, counter-screen. cell reporter, cycloheximide protein synthesis inhibition counterscreen. max response, %. 300,000 tested, 12% active; in the data active = max response mostly above about 13%, no sharp cut-off; inactive = mostly below about 14%; also: read at 38.3 µM for the half of the compounds with a filed dose; 0% is about no effect
Tb PYK inh – inhibitors of Trypanosoma brucei pyruvate kinase. Q57TT1. Potency, µM (series often up to 76.8 µM), without a hit: at the top dose activity, negative = inhibition, hits mostly inhibitors. TbPYK enzyme, Kinase-Glo Plus ATP luminescence, 45 min. 410,000 tested, 0.12% active; also: potency is read from the fitted curve at half-maximal effect; % is scaled to controls: 0 for no effect and ±100 for the full control effect; nearly all actives have a fitted effect of over 50% in size
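Luminescent Kinase-Glo Plus end-point after 45 min room-temperature reaction of T. brucei pyruvate kinase started with 130 uM ADP (final). Buffer TEA 50 mM pH 7.2 with KCl, MgCl2, BSA, Tween-20; titration-based qHTS with fitted concentration-effect curves.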
NS1 function inh – influenza NS1 inhibition. 270,000 tested, 0.4% active. AID 2326. Potency, µM (doses to about 46.1 µM), for the others: top-dose activity, positive = more growth; calls by dose curve; also: potency is read from the fitted curve at half-maximal effect; actives are rising curves; nearly all actives have a fitted effect of over 50% in size
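OD600 was taken as the measure of yeast growth restored by compound in an NS1-expressing S. cerevisiae strain. Cells had been washed out of glucose medium and diluted 1:100 into galactose -URA medium, pH 6.0.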
SARS PLP yeast – blocks SARS-CoV papain-like protease in a yeast assay | S. cerevisiae expressing SARS-CoV PLpro, growth rescue | Potency, µM (titrated, usually from 32.9 µM), without a hit: at the highest dose activity, positive = growth rescue, actives largely listed as activators | 330,000 tested, 0.19% active | AID 485353; calls by dose curve; also: potency is read from the fitted curve at half-maximal effect; 0% is about no effect; nearly all actives have a fitted effect of over 55% in size
LmPK inh – LmPK (Leishmania mexicana) enzyme inhibition; Q27686; purified LmPK, Kinase-Glo ATP luminescence, 1 h; Potency, µM (titrated, usually from 57.5 µM), inactives show top-dose activity change, negative = inhibition, most hits filed as inhibitors; 290,000 tested, 0.37% active; AID 1721; also: potency is read from the fitted curve at half-maximal effect; % is scaled to controls: 0 for no effect and ±100 for the full control effect
Target sequence (Q27686 whole entry, looked up): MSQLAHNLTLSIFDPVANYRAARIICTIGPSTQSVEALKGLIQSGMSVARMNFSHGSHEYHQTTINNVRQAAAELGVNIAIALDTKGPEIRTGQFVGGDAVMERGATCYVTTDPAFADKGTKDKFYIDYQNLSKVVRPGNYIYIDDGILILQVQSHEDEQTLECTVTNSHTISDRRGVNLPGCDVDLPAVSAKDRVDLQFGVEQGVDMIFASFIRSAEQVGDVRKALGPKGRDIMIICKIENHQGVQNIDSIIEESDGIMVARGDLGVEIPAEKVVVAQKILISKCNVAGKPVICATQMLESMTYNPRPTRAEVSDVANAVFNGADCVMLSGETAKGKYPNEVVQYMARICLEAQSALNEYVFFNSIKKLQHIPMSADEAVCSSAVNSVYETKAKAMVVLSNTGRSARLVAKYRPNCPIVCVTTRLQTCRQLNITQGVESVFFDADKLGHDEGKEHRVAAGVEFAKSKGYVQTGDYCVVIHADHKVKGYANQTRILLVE
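ATP generated from ADP (0.1 mM) and PEP (0.5 mM) by 0.1 nM LmPK over 1 h at room temperature (pH 7.2 imidazole buffer) was detected by coupled luciferase luminescence. Values were normalized to uninhibited and no-enzyme wells.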
The depositor's hits bear a star; [ ] = another dose, or the depositor's remark. The entries come from a sample that favours hits as a whole. Unless noted, calls follow the shape of the dose curve; as a rule, active = well fitted curve in the direction sought with a large enough effect; inconclusive = small, poorly fitted or top-dose-only effect, or another doubt; inactive = no such curve, though single readings can be large; an effect the other way counts as inactive or inconclusive.

CCCCCCn1cc(CN2CC(N3CCSCC3)CS2(=O)=O)nn1 (centres undefined) was read as Tb PYK inh 1.0%.
Screening O=C(COc1ccccc1F)Nc1ccc(S(=O)(=O)NCc2ccco2)cc1 returned Shiga inhibitor 39.5, Cycloheximide cs 39.8*, Tb PYK inh -0.1%, NS1 function inh -7.9%, SARS PLP yeast 4.7% and LmPK inh 1.4%.
COc1ccccc1C(=O)NNC(=O)c1cccc(Cl)c1 was read as Shiga inhibitor 46.3, Cycloheximide cs 28.4*, Tb PYK inh -12.6%, NS1 function inh 4.5%, SARS PLP yeast 1.6% and LmPK inh 7.1%.
Screening Cc1nn(-c2ccc(N3CCOCC3)nn2)c(C)c1CCC(=O)NCc1ccc(OC(C)C)cc1 returned Tb PYK inh 5.3%.
`C[C@H]1CN([C@@H](C)CO)C(=O)CCCn2cc(nn2)CO[C@@H]1CN(C)S(=O)(=O)c1cccc(F)c1` gave Tb PYK inh 7.6%.
`CCOC(=O)c1c(C)oc2c1c(C=NCCO)c(O)c1ccccc12` gave Shiga inhibitor 43.8, Cycloheximide cs 28.1*, Tb PYK inh -5.0%, NS1 function inh -12.4%, SARS PLP yeast -1.3% and LmPK inh -5.6%.
`Cc1nc2scc(-c3ccccc3)c2c(=O)n1N=C1C=CC(=O)C=C1` gave Shiga inhibitor 48.7*, Cycloheximide cs 25.1*, Tb PYK inh 3.98µM*, NS1 function inh -4.9%, SARS PLP yeast -2.0% and LmPK inh -20.7%.
`CN(C)c1ccc(CNc2ccccn2)cc1` gave Shiga inhibitor 43.0*, Cycloheximide cs 27.1*, Tb PYK inh -4.3%, NS1 function inh 20.5%, SARS PLP yeast inconclusive and LmPK inh -5.6%.
Screening Cc1ccc2nc(N(CCN3CCOCC3)C(=O)CCS(=O)(=O)c3ccccc3)sc2c1 returned Tb PYK inh -0.8% and SARS PLP yeast -2.0%.
`CC(C)(C)OC(=O)N1CCC(C(=O)N2CCC[C@H]2C(=O)O)CC1` gave Shiga inhibitor 60.1*, Cycloheximide cs 9.6*, Tb PYK inh 5.2%, NS1 function inh 5.5%, SARS PLP yeast -15.7% and LmPK inh -0.7%.
For COCc1cc(=O)n2[nH]cc(-c3ccccc3)c2n1 the results were Cycloheximide cs 18.8*, Tb PYK inh -10.9%, NS1 function inh -2.8%, SARS PLP yeast 5.2% and LmPK inh 6.1%.
For OC(c1ccc(F)c(F)c1)c1nc(-c2cccc3cccnc23)cs1 (centres undefined) the results were Tb PYK inh 7.8%.
For COc1cccc(/C=N/NC(=O)CNC(=O)c2cccs2)c1O the results were Shiga inhibitor 46.5*, Cycloheximide cs 30.8*, Tb PYK inh -0.7%, NS1 function inh -11.0%, SARS PLP yeast 0.6% and LmPK inh -9.0%.
Screening COc1ccccc1C(=O)N/C(N)=N/c1nc2ccccc2o1 returned Shiga inhibitor 36.8*, Cycloheximide cs 20.1, Tb PYK inh -8.7%, NS1 function inh -0.2%, SARS PLP yeast -0.5% and LmPK inh 0.1%.
Screening Cc1ccc(C(=O)NC2CCCCC2)cc1 returned Shiga inhibitor 28.7, Cycloheximide cs 30.7*, Tb PYK inh 3.0%, NS1 function inh 2.8%, SARS PLP yeast -2.6% and LmPK inh -14.9%.
For CC(=O)N1CCC[C@@]2(CCN(C(=O)Nc3ccccc3)C2)C1 the results were Tb PYK inh -6.0%.
`CCOc1ccc(S(=O)(=O)N2CCCC(C(=O)Nc3ccccc3)C2)cc1` (centres undefined) gave Shiga inhibitor 29.4, Cycloheximide cs 2.1, Tb PYK inh 3.5%, NS1 function inh -7.0%, SARS PLP yeast -0.1% and LmPK inh 0.0%.
Screening CCOC(=O)/C(C#N)=C/C1=C(N2CCOCC2)C(C)(C)OCC1 returned Shiga inhibitor -10.5, Cycloheximide cs -1.4, Tb PYK inh -4.2%, NS1 function inh -3.2%, SARS PLP yeast 0.8% and LmPK inh -2.5%.
`CCn1c2ccccc2c2cc(N)ccc21` gave Shiga inhibitor -8.3, Cycloheximide cs 8.3, Tb PYK inh -18.8%, NS1 function inh inconclusive, SARS PLP yeast 12.3% and LmPK inh -11.3%.
For Cc1ccc(-c2cc(C(=O)Nc3ccc4c(c3)OCCO4)c3ccccc3n2)cc1 the results were Shiga inhibitor 124.8*, Cycloheximide cs 54.6*, Tb PYK inh 6.1%, NS1 function inh 23.9%, SARS PLP yeast -11.9% and LmPK inh -1.8%.
CC(=O)Nc1ccc(-c2cn3c(n2)SCC3)cc1 was read as Shiga inhibitor 28.0, Cycloheximide cs 32.0*, Tb PYK inh 8.8%, NS1 function inh 1.5%, SARS PLP yeast 2.1% and LmPK inh 5.8%.
Screening NS(=O)(=O)c1cc(Br)c2c(c1)S(=O)(=O)NCN2 returned Tb PYK inh -14.6%.
Cc1ccc(N2CC(C(=O)OCC(=O)c3ccc[nH]3)CC2=O)cc1 (centres undefined) was read as Tb PYK inh 1.1% and SARS PLP yeast 0.8%.
For COc1ccc(N2CCN(C(=O)c3cn(C4CCCCC4)c(=O)c4c3c3ccccc3n4C)CC2)cc1 the results were Tb PYK inh 0.4%.
`Cc1ccn2c(c1)nc(=S)n2C(=O)c1ccco1` gave Shiga inhibitor 74.2*, Cycloheximide cs 39.4*, NS1 function inh 19.2%, SARS PLP yeast 3.4% and LmPK inh inconclusive.
Screening N/C(=N\OC(=O)COc1cc(Cl)c(Cl)cc1Cl)c1ccccn1 returned Shiga inhibitor 90.6*, Cycloheximide cs 39.5*, Tb PYK inh -1.2%, SARS PLP yeast 3.0% and LmPK inh -5.4%.
Screening Cc1ccc(OCC(=O)NCCCNC(=O)c2ccccn2)cc1C returned Shiga inhibitor -18.4, Cycloheximide cs 7.0, Tb PYK inh -4.5%, NS1 function inh -1.1%, SARS PLP yeast -0.5% and LmPK inh -3.6%.
Screening CCCOC(=O)c1ccc(NC(=O)C2C3CCC(C3)C2C(=O)O)cc1 (centres undefined) returned Shiga inhibitor 20.3*, Cycloheximide cs 46.7*, Tb PYK inh -1.9%, NS1 function inh -30.8%, SARS PLP yeast -0.1% and LmPK inh 2.9%.
Screening COc1cccc(C(=O)NN/C(C)=C/C(=O)C(F)(F)C(F)(F)C(F)(F)F)c1 returned Shiga inhibitor 66.1*, Cycloheximide cs 24.7*, Tb PYK inh -3.5%, NS1 function inh -36.2%, SARS PLP yeast 12.9% and LmPK inh 2.4%.
Cc1ccn2c(Nc3ccc4c(c3)OCO4)c(-c3ccccn3)nc2c1 was read as Shiga inhibitor 38.8*, Cycloheximide cs 77.4*, Tb PYK inh -3.7%, NS1 function inh inconclusive, SARS PLP yeast inconclusive and LmPK inh -3.6%.
Screening Cc1ccn2c(Nc3ccccc3C)c(-c3ccncc3)nc2c1 returned Shiga inhibitor -14.9, Cycloheximide cs -3.2, Tb PYK inh 1.3%, NS1 function inh -18.1%, SARS PLP yeast -11.3% and LmPK inh 2.0%.
O=C(NCc1ccncc1)Nc1cccc(Cl)c1 was read as Shiga inhibitor 13.0, Cycloheximide cs 15.8*, Tb PYK inh -3.4%, NS1 function inh -3.8%, SARS PLP yeast -4.6% and LmPK inh -3.0%.
CCOC(=O)Cc1csc(NC(=O)COc2ccccc2OC)n1 was read as Shiga inhibitor 20.5, Cycloheximide cs -1.9, Tb PYK inh 2.9%, NS1 function inh -17.3%, SARS PLP yeast -2.7% and LmPK inh 6.5%.
